Laboratory results: PMC4336329 (PLoS ONE, 2015)
Out of some 310,000 compounds screened, about 14,000 (4.5%) showed an effect of 50% or more. The effect is printed as a negative number. What follows is part of a selection rich in strong results, with near analogues and random picks from the rest.

Biological target: human ether-à-go-go-related gene (hERG) potassium channel (human, UniProt Q12809)
Assay: primary screen, population patch clamp on CHO cells stably expressing hERG; higher = less effect of the substance
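Also: peak tail current of the secondary pulse compared with the same well before compound.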

Chain of human ether-à-go-go-related gene (hERG) potassium channel (Q12809 whole entry, looked up): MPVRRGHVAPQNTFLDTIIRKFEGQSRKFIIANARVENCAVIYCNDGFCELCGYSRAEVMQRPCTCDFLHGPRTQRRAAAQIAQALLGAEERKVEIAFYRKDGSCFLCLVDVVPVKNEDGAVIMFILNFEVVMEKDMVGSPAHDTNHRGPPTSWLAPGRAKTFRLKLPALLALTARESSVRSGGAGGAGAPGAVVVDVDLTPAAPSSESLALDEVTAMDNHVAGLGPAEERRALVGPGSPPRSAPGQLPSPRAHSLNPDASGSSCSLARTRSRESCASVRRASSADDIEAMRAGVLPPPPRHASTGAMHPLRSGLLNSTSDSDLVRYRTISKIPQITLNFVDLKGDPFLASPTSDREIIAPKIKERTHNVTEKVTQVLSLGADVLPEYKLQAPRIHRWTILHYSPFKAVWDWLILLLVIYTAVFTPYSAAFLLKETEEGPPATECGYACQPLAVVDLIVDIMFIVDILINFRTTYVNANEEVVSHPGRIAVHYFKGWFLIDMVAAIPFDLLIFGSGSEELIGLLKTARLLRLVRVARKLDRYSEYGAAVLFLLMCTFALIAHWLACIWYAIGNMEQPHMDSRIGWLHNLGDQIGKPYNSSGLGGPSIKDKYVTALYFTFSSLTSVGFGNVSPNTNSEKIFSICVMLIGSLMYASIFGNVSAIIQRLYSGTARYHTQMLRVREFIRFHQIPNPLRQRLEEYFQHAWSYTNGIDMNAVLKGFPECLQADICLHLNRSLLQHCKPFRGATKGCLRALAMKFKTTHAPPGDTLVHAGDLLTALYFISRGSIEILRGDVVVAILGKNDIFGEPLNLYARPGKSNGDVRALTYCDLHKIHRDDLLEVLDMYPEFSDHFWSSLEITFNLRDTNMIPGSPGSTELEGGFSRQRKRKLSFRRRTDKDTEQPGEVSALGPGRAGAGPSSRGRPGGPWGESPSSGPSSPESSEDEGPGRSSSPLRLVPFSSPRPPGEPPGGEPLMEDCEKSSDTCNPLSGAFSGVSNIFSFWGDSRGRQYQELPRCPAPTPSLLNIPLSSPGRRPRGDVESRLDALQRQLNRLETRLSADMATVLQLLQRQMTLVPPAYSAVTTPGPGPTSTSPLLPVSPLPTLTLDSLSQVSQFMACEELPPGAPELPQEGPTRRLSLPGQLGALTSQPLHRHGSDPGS

Compound | hERG current change (%, negative = inhibition) at 10uM [%]
COc1cccc(NC(=O)CSc2nnc(-c3ccoc3C)n2-c2ccccc2)c1 | -85.7
O=C1C2CCCCN2C(=O)N1CCCN1CCN(c2ccc(F)cc2)CC1 (centres unmarked) | -34.8
Cl.OCCNCc1cccc(OCc2ccccc2Cl)c1 | -17.6
COC(=O)C1=C(C(=O)OC)[C@@H]2N(C)c3ccc(OC)cc3[C@@]23C[C@@H](C(=O)OC)N(C(=O)c2cccs2)C3=N1 | -68.3
CCOc1cc(CNCCc2ccc(S(N)(=O)=O)cc2)ccc1OCC(=O)NC1CCCCC1.Cl | -36.3
Cc1ncsc1C(=O)N1N=C2/C(=C/c3ccccc3)CCCC2C1c1ccccc1 (centres unmarked) | -0.298
O=C(N/N=C/c1ccncc1)C1CC1(c1ccccc1)c1ccccc1 (centres unmarked) | -24.9
c1ccc(N=Nc2ccc3cccccc2-3)cc1 | 8.38
CSc1ncccc1C(=O)Nc1cccc(S(=O)(=O)N2CCCCC2)c1 | -64.3
COc1cccc(-n2c(CNc3ccc(F)cc3)nnc2SCC(N)=O)c1 | -11.8
CN1CCNC(=O)C1CC(=O)NCCc1ccccc1F (centres unmarked) | 13.4
CC(=O)N1N=C2/C(=C/c3ccccc3)CCCC2C1c1ccccc1 (centres unmarked) | -10.5
CCc1nc(N2CCN(C(C)=O)CC2)c2c3c(sc2n1)CCCC3 | -20.1
O=C(CSc1nnc(-c2ccccc2)c(-c2ccccc2)n1)NC1CCS(=O)(=O)C1 (centres unmarked) | 17.3
O=C(COc1ccccc1)NCC1(N2CCCCC2)CCCCC1 | -30
COc1ccccc1C(=O)Nc1cc(C)ccc1NC(=O)c1ccco1 | -44.4
CCOc1cccc(CN2CCCC(N3CCc4ccccc4C3)C2)c1O (centres unmarked) | -52.9
COCCCn1cc(C(=O)c2ccccc2OCC(=O)Nc2cccc(F)c2)cc(C#N)c1=O | -35.9
OCC1(CCc2ccccc2)CCN(C/C=C/c2ccccc2)CC1 | -80.9
CC12CCC(=O)N1C(C(=O)Nc1cccc3ccccc13)CS2 (centres unmarked) | 4.6
COc1ccc(NC(=S)N2CCN(C(=O)C3CCCO3)CC2)cc1 (centres unmarked) | 11.8
Cc1ccc(C)c(C(=O)Nc2c(C(N)=O)oc3ccccc23)c1 | 5.52
COc1cccc(C(=O)NC2CCSC2=O)c1 (centres unmarked) | 23.8

Compound | hERG current change (%, negative = inhibition) at 10uM [%]
CCOc1cc(S(=O)(=O)n2cnc(C)c2)ccc1Cl | -8.24
CN(C)c1ccc(/C=N/NC(=O)c2ccccc2)cc1 | 10.9
CCN(CC)CC(O)CN(c1ccccc1)S(=O)(=O)c1ccc2ccccc2c1.Cl (centres unmarked) | -80.2
Cc1ccc(C(CNS(=O)(=O)c2ccc([N+](=O)[O-])cc2)N2CCN(C)CC2)cc1 (centres unmarked) | -66.8
Oc1cccc(Nc2nc(-c3ccccc3)nc3ccccc23)c1 | 9.56
O=c1[nH]c(-c2ccccn2)nc2ccccc12 | -3.46
CCOc1cccc(C(=O)Nc2ccc3c(c2)OCCO3)c1 | 3.35
CCN(CC)CCn1c(=S)[nH]c2cc3c(cc2c1=O)OCO3 | -24.2
O=S(=O)(NCC(c1ccccc1)N1CCNCC1)c1ccc(Cl)cc1 (centres unmarked) | -28.6
CCOC(=O)c1nn(-c2ccc(F)cc2)c(=O)cc1OCC(=O)N1CCN(c2ccccc2)CC1 | -15.6
O=C(NC1CCCCC1)N1CCN(c2ccc([N+](=O)[O-])cc2)CC1 | -92.4
COc1cccc(OCc2cc(C(=O)N(Cc3nccn3C)C(C)C)no2)c1 | 8.5
C=CCc1cc(OC)ccc1OCC(O)CN1CCN(c2ccc(OC)cc2)CC1.Cl (centres unmarked) | -71.2
CC(C)[C@H](CN(N=O)[C@@H](Cc1ccccc1)CN(C)N=O)N(CCc1ccccc1)N=O.[Na+] | -0.676
OCCOCCn1c(C2CCCN2c2nc(-c3ccc(F)cc3)cs2)nc2cc(Cl)c(Cl)cc21 (centres unmarked) | -28.7
Cl.NS(=O)(=O)c1ccc(CCNCc2cc(Br)ccc2OCc2ccccc2)cc1 | -71.8
Cl.O=C(CCN1CCCCC1)c1ccc2c(c1)OCCO2 | 4.82
N#CC[N+]1(CCCNP2(=O)C=C(c3ccccc3)OC(c3ccccc3)=C2)CCOCC1.[Cl-] | -63.5
COc1ccccc1C(=O)NCCC(=O)N1CCN(c2cccc(C(F)(F)F)c2)CC1 | -21.7
COc1ccc(C(=O)N/N=C/c2ccc(OC(=O)c3cccc4ccccc34)c([N+](=O)[O-])c2)cc1 | 3.57
COc1ccc(C2SCC(=O)N2CC23CC4CC(CC(C4)C2)C3)cc1 (centres unmarked) | 3.15
COC(=O)C1=C(C(=O)OC)[C@@H]2N(C)c3ccc(OC)cc3[C@@]23C[C@@H](C(=O)OC)N(C(=O)NC2CCCCC2)C3=N1 | -26
Cc1ccc(C(=O)CCC(=O)N2CCN(C(=O)c3ccco3)CC2)cc1 | -56.2

Compound | hERG current change (%, negative = inhibition) at 10uM [%]
COc1ccc(C(=O)N2CCN(C(=O)c3ccncc3)CC2)cc1 | 12.4
CC(C)OCC1CO1 (centres unmarked) | 6.9
COc1ccc(C(=O)N2CCC(n3nccc3NC(=O)C3CC3)CC2)c(OC)c1OC | 24.7
Cn1cc(CN2CCC(n3nccc3NC(=O)C3CCCC3)CC2)cn1 | 12.6
CCC(=O)c1ccc(N2CCN(C(=O)c3ccccc3F)CC2)c(F)c1 | -20.7
COc1ccc(-n2c(SCC(=O)Nc3ccccc3)nc3c(c2=O)SCC3)cc1 | -18.7
CCOc1cc2c(cc1OCC)C(c1ccccc1)N(c1ccccc1)C(=O)C2 (centres unmarked) | -6.2
CCn1c(SCC(=O)Nc2ccccc2C(=O)OC)nnc1-c1cccc(C)c1 | -36.2
Cc1nc(N2CCN(C)CC2)c2c3c(sc2n1)CCCC3 | -11.4
FC(F)(F)c1ccc(-c2noc(CN3CCCN(C4CCCCC4)CC3)n2)cc1 | -75.7
O=C(c1ccco1)N1CCN(C(=S)NC2CC3CCC2C3)CC1 (centres unmarked) | -67.3
C=CCn1c(CNC(=O)c2cccs2)n[nH]c1=S | 15.5
CN(CCOc1ccccc1)C(=O)C1CCC(=O)N(CCCN2CCCC2=O)C1 (centres unmarked) | 27.5
Cc1cccc(NC(=O)CN2CCN(CC(=O)NCc3ccc(Cl)cc3Cl)CC2)c1C | -18.2
CNC(=O)c1c(NC(=O)c2ccc(S(=O)(=O)N3CCCCC3)cc2)sc2c1CCN(C(C)C)C2 | -65.8
COc1cccc(OCC(O)CN2CCN(c3ncccn3)CC2)c1.Cl (centres unmarked) | -11
O=C(CSc1nnc2scc(-c3ccccc3)n12)N1CCN(Cc2ccccc2)CC1 | -41.8
CC1=C(C(=O)OCc2ccccc2)C(c2ccsc2)C(C#N)=C(N)O1 (centres unmarked) | -6.93
CCOc1ccccc1CNC(=O)c1ccc2nc(N3CCOCC3)sc2c1 | -47.5
O=C(OCCN=C1NS(=O)(=O)c2ccccc21)C1CC(=O)N(c2ccc(Cl)cc2)C1 (centres unmarked) | -7.04
COc1ccc(S(=O)(=O)N2CCOCC2)c(Cl)c1Cl | -18.3
O=C(CN1CCN(C(=O)CNC(=O)c2ccc3c(c2)OCO3)CC1)Nc1ccccc1Cl | -49.3
O=C(NC1CCCN(c2ccc(C(F)(F)F)cn2)C1)c1cc(Cl)ccc1F (centres unmarked) | 5.34

Compound | hERG current change (%, negative = inhibition) at 10uM [%]
CCCC/C=C1\CCc2c([nH]c3ccccc23)C1=O | 10.1
O=C(NCCS(=O)(=O)N1CCN(c2ccccc2F)CC1)c1ccc(Br)cc1 | 4.45
COCCCNC(=O)CCC(=O)Nc1ccc2nc(N3CCOCC3)cc(C)c2c1 | 4
CCN(CC)CCCNc1nc(SC)nc2sc3c(c12)CCN(C)C3 | 11
C=CCn1c(=O)n(C(=O)OCC)c2cc(Br)ccc21 | -50.2
C=CCSc1nc2c(c(=O)[nH]1)C(C(C)C)C(C#N)=C(N)O2 (centres unmarked) | 3.05
Cc1c(/C=N/n2cnnc2)c2ccccc2n1C | 1.25
Cc1cc(C)c(CN2CCN(C(=O)Cn3ccc(NC(=O)OCc4ccccc4)nc3=O)CC2)c(C)c1 | -5.55
CCOC(=O)N1CCC(N2Cc3cccc(C(=O)N4CCN(c5cccc(C)c5C)CC4)c3C2=O)CC1 | -36.7
COc1ccc(-c2ccc(NC(=O)c3ccco3)cc2)nn1 | 5.79
Cn1c(NC(=O)C2c3ccccc3Oc3ccccc32)cc(=O)n(C)c1=O | -3.72
COC(=O)c1sccc1NC(=O)Nc1ccccc1C | 9.22
O=C(Cc1nnc(NC(=O)c2ccccc2)s1)N/N=C\c1ccc(O)c(O)c1 | 23.4
O=C(Nc1ccccc1)Nc1nnc(Cc2ccc(F)cc2)s1 | 20.1
O=C(NCCN1CCOCC1)c1cc(Sc2ccccc2Cl)nc2ccccc12 | -27.1
O=c1c(-c2nnc(SCc3ccc(Cl)cc3Cl)o2)cccn1Cc1ccccc1 | -62.5
CCCCOc1ccc(C(=O)Nc2ccc(N3CCN(C(=O)C(C)C)CC3)cc2)cc1 | 6.91
CCOc1ccc2[nH]c(=O)c(CN(CCO)C(=O)c3ccccc3F)cc2c1 | -0.495
N#Cc1ccccc1S(=O)(=O)N1CCN(C(=O)c2ccc(-n3cncn3)c([N+](=O)[O-])c2)CC1 | -23.3
CCOC(=O)C1(CCc2ccccc2)CCN(C(C)CSC)CC1 (centres unmarked) | -66.6
